The supplement of paper PMC10127200
Where a name gives a salt, the structure may show the parent alone.

Columns and labels:
Test in all cases: Euclidean distance of Cell Painting phenotypic profile (signed KS, 77 features) to DMSO centroid (dimensionless distance); 5 or 10 uM (library dependent); higher = stronger phenotypic change vs DMSO (phenoactivity)
Details in all cases: 48 h
[1] = system: 786-O
Method in brief: (§1)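 At 10 or 5 uM, as set by the library, and 0.1% DMSO final, compounds were applied for 48 h to five cancer lines and one healthy fibroblast line. Stained cells were imaged confocally at 20X in 9 fields per well, and Harmony extracted 77 features scored as signed Kolmogorov-Smirnov statistics against vehicle wells on the same plate. Profiles underwent plate-position correction, correlation weighting and replicate averaging at the top dose. Phenoactivity is the Euclidean distance from each such profile to the median vehicle profile.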

[2] = system: A549
Method in brief: as §1

[3] = system: DU145
Method in brief: as §1

[4] = system: FB
Method in brief: as §1

[5] = system: HEPG2
Method in brief: as §1

[6] = system: OVCAR4
Method in brief: as §1

`CC(C)CCN1c2nc(Nc3cc(F)c(O)c(F)c3)ncc2N(C)C(=O)C1C` (centres undefined) showed an Euclidean distance [1] of 1.38, an Euclidean distance [2] of 1.84 and an Euclidean distance [3] of 2.16. It also gave an Euclidean distance [4] of 1.49, an Euclidean distance [5] of 0.771 and an Euclidean distance [6] of 2.61.
`CN(C)CCn1nnnc1SCC1=C(C(=O)O)N2C(=O)[C@@H](NC(=O)Cc3csc(N)n3)[C@H]2SC1` [Cefotiam hydrochloride] gave an Euclidean distance [1] of 1.2, an Euclidean distance [2] of 1.06 and an Euclidean distance [3] of 0.774. The Euclidean distance [4] was 0.93, the Euclidean distance [5] was 0.739 and the Euclidean distance [6] was 0.935.
With `CC[C@H](C)[C@H](NC(=O)[C@H]([C@@H](C)CC)N(C)C(C)=O)C(=O)N[C@H](C(=O)N[C@@H](CC(C)C)C(=O)[C@@]1(C)CO1)[C@@H](C)O` [Epoxomycin] the Euclidean distance [1] was 2.19, the Euclidean distance [2] was 2.8 and the Euclidean distance [3] was 2.62. The Euclidean distance [4] was 2.62, the Euclidean distance [5] was 2.95 and the Euclidean distance [6] was 3.12.
In the case of `c1ccc2c(c1)CCCC2C1=NCCN1` (centres undefined) [Tetrahydrozoline HCl], the Euclidean distance [1] is reported as 0.978, the Euclidean distance [2] is reported as 0.966 and the Euclidean distance [3] is reported as 0.786. The Euclidean distance [4] was 0.944, the Euclidean distance [5] was 0.601 and the Euclidean distance [6] was 1.78.
With `CCCCCCCN(CC)CCCC(O)c1ccc(NS(C)(=O)=O)cc1` (centres undefined) [Ibutilide Fumarate] the Euclidean distance [1] was 1.19, the Euclidean distance [2] was 0.555 and the Euclidean distance [3] was 1.13. It also gave an Euclidean distance [4] of 1.27, an Euclidean distance [5] of 1.2 and an Euclidean distance [6] of 1.47.
In the case of `CC(C)(C(=O)O)c1ccc(C(O)CCCN2CCC(C(O)(c3ccccc3)c3ccccc3)CC2)cc1` (centres undefined) [Fexofenadine HCl], the Euclidean distance [1] is reported as 1.52, the Euclidean distance [2] is reported as 0.838 and the Euclidean distance [3] is reported as 0.779. It also gave an Euclidean distance [4] of 0.629, an Euclidean distance [5] of 0.305 and an Euclidean distance [6] of 1.91.
In the case of `CCCCC1OC(=O)c2ccccc21` (centres undefined) [3-n-Butylphathlide], the Euclidean distance [1] is reported as 1.36, the Euclidean distance [2] is reported as 0.948 and the Euclidean distance [3] is reported as 0.834. For the same compound, the Euclidean distance [4] was 1.38, the Euclidean distance [5] was 0.575 and the Euclidean distance [6] was 1.15.
In the case of `O=c1ncccn1[C@@H]1O[C@H](CO)[C@@H](O)[C@H]1O` [Zebularine], the Euclidean distance [1] is reported as 1.2, the Euclidean distance [2] is reported as 1 and the Euclidean distance [3] is reported as 0.895. It also gave an Euclidean distance [4] of 0.816, an Euclidean distance [5] of 0.887 and an Euclidean distance [6] of 0.492.
`COc1cc(OC)cc(N(CCNC(C)C)c2ccc3ncc(-c4cnn(C)c4)nc3c2)c1` gave an Euclidean distance [1] of 3.65, an Euclidean distance [2] of 3.46 and an Euclidean distance [3] of 2.34. The Euclidean distance [4] was 4.29, the Euclidean distance [5] was 3.36 and the Euclidean distance [6] was 3.1.
In the case of `O=C(Nc1cc(C(F)(F)F)cc(C(F)(F)F)c1)c1cc(Cl)ccc1O`, the Euclidean distance [1] is reported as 0.884, the Euclidean distance [2] is reported as 0.772 and the Euclidean distance [3] is reported as 1.02. The Euclidean distance [4] was 1.14, the Euclidean distance [5] was 0.971 and the Euclidean distance [6] was 1.48.
For `Cn1ncc(Cl)c1-c1cc(C(=O)N[C@H](CN)Cc2ccc(F)c(F)c2)oc1Cl`, the Euclidean distance [1] was 3.04, the Euclidean distance [2] was 2.27 and the Euclidean distance [3] was 3.3. The Euclidean distance [4] was 3.69, the Euclidean distance [5] was 2.27 and the Euclidean distance [6] was 2.44.
Work on `COc1ccccc1N1CCN(CCN(C(=O)C2CCCCC2)c2ccccn2)CC1` yielded an Euclidean distance [1] of 0.724, an Euclidean distance [2] of 1.67 and an Euclidean distance [3] of 1.84. The Euclidean distance [4] was 3.28, the Euclidean distance [5] was 2.11 and the Euclidean distance [6] was 4.14.
Work on `CCS(=O)(=O)N1CC(CC#N)(n2cc(-c3ncnc4[nH]ccc34)cn2)C1` yielded an Euclidean distance [1] of 1.86, an Euclidean distance [2] of 0.875 and an Euclidean distance [3] of 1.45. The Euclidean distance [4] was 1.57, the Euclidean distance [5] was 0.589 and the Euclidean distance [6] was 0.899.
Compound `CCc1cccc2c3c([nH]c12)C(CC)(CC(=O)O)OCC3` (centres undefined) [Etodolac] has an Euclidean distance [1] of 0.711, an Euclidean distance [2] of 0.964 and an Euclidean distance [3] of 1.01. For the same compound, the Euclidean distance [4] was 1.18, the Euclidean distance [5] was 0.56 and the Euclidean distance [6] was 1.35.
`CC1CCc2cc(F)cc3c(=O)c(C(=O)O)cn1c23` (centres undefined) [Flumequine] gave an Euclidean distance [1] of 1.37, an Euclidean distance [2] of 0.57 and an Euclidean distance [3] of 1.32. For the same compound, the Euclidean distance [4] was 0.897, the Euclidean distance [5] was 0.704 and the Euclidean distance [6] was 1.44.
Compound `CCN(CCCc1ccccc1)CCCc1ccccc1` [Alverine Citrate] has an Euclidean distance [1] of 0.97, an Euclidean distance [2] of 1.06 and an Euclidean distance [3] of 1.22. It also gave an Euclidean distance [4] of 1.12, an Euclidean distance [5] of 0.789 and an Euclidean distance [6] of 1.01.
With `CCS(=O)(=O)c1cccc(-c2cc(C(=O)NC3CCN(C)CC3)c(C)c3[nH]c4ncc(C)cc4c23)c1` the Euclidean distance [1] was 3.1, the Euclidean distance [2] was 3.9 and the Euclidean distance [3] was 2.89. For the same compound, the Euclidean distance [4] was 3.63, the Euclidean distance [5] was 2.3 and the Euclidean distance [6] was 2.17.
With `Cc1cc(C)c(CNC(=O)c2cc(-c3ccc(CN4CCOCC4)cc3)cc3c2cnn3C2CCCC2)c(=O)[nH]1` the Euclidean distance [1] was 1.48, the Euclidean distance [2] was 1.7 and the Euclidean distance [3] was 0.808. It also gave an Euclidean distance [4] of 1.97, an Euclidean distance [5] of 1.44 and an Euclidean distance [6] of 0.692.
With `Nc1c(CC(=O)O)cccc1C(=O)c1ccccc1` [Amfenac Sodium Monohydrate] the Euclidean distance [1] was 1.3, the Euclidean distance [2] was 0.843 and the Euclidean distance [3] was 0.909. For the same compound, the Euclidean distance [4] was 1.46, the Euclidean distance [5] was 0.424 and the Euclidean distance [6] was 1.11.
With `O=C(O)c1ccccc1O` [Salicylic acid] the Euclidean distance [1] was 0.877, the Euclidean distance [2] was 0.32 and the Euclidean distance [3] was 0.898. The Euclidean distance [4] was 0.648, the Euclidean distance [5] was 0.308 and the Euclidean distance [6] was 1.08.
With `COc1cc2ncnc(Nc3ccc(F)c(Cl)c3)c2cc1NC(=O)/C=C/CN1CCCCC1` the Euclidean distance [1] was 3.46, the Euclidean distance [2] was 4.69 and the Euclidean distance [3] was 2.82. It also gave an Euclidean distance [4] of 2.17, an Euclidean distance [5] of 1.47 and an Euclidean distance [6] of 2.05.
With `Cn1cc(-c2ccc3c(c2)ncn3-c2cc(NS(=O)(=O)C3CC3)cc(-c3ccc(F)cc3F)c2)cn1` the Euclidean distance [1] was 2.53, the Euclidean distance [2] was 1.64 and the Euclidean distance [3] was 1.26. It also gave an Euclidean distance [4] of 4.3, an Euclidean distance [5] of 1.6 and an Euclidean distance [6] of 2.75.
For `CC(C)OC(=O)C(C)(C)Oc1ccc(C(=O)c2ccc(Cl)cc2)cc1` [Fenofibrate], the Euclidean distance [1] was 1.18, the Euclidean distance [2] was 0.803 and the Euclidean distance [3] was 0.9. For the same compound, the Euclidean distance [4] was 1.1, the Euclidean distance [5] was 1.75 and the Euclidean distance [6] was 1.73.
`O=C(NC[C@H](O)CO)c1ccncc1Nc1ccc(I)cc1F` showed an Euclidean distance [1] of 2.39, an Euclidean distance [2] of 2.67 and an Euclidean distance [3] of 2.49. For the same compound, the Euclidean distance [4] was 3.7, the Euclidean distance [5] was 1.53 and the Euclidean distance [6] was 2.4.
